From ChEMBL document CHEMBL3988442, “University of Dundee, Small-Polar-MMV Screening Library” (2021) come the findings set out here.

The campaign covered roughly 69,000 compounds. About 1,000 (1.4%) showed an effect of 50% or more. The sample as a whole holds a higher share of strong results than the screen did.

The test deals with Leishmania donovani. The test is described as follows: Leishmania intramacrophage assay. The arrangement: scale not given: in the data most compounds retested in dose-response had high values. In kind it is functional, organism-based.

With `Cc1nc(-c2cc(Cl)cc3c2OC(CN)C3)c[nH]1` (stereo not given), the “Percent Effect” value (30.3 µM, […]) is on record as 27.22%.

In the case of `Cn1cnnc1C1CCCN(C(=O)c2cc(Cl)c(Cl)n2C)C1` (stereo not given), the “Percent Effect” value (30 µM) was 16.78%.

For `Cc1ccc(N2CCCC(NCc3ccc4c(c3)OCCO4)C2)nn1` (stereo not given), the “Percent Effect” value (30.3 µM, […]) is -12.27%.

Consider `CCCNC(=O)CCC(=O)N1CCC(c2n[nH]c(C3CC3)n2)CC1`, for which the “Percent Effect” value (30.3 µM, […]) is given as -11.33%.

Consider `O=C1CCN(C(=O)NCc2ccccc2Oc2ccccc2)CCN1`, for which, for the setting “30.3 µM, […]”, the “Percent Effect” value was -11.56%.

`COc1ccc(CN2CCn3cc(CNC(=O)CC4CC4)nc3C2)cc1.O=C(O)C(F)(F)F`: the “Percent Effect” value (30.3 µM, […]) is on record as -3.07%.

Turning to `CN1Cc2ccccc2CC1C(=O)N1CCN(CCS(C)(=O)=O)CC1` (stereo not given), the “Percent Effect” value (30.3 µM, […]) is reported as -7.608%.

In the case of `COc1ccc(-c2nnsc2C(=O)N2CCC(C(N)=O)CC2)cc1`, the “Percent Effect” value (30.3 µM, […]) is recorded as -2.161%.

Turning to `O=c1[nH]cc(N2CCOCC2)c(=O)[nH]1`, the “Percent Effect” value (30.3 µM, […]) is -12.54%.

For `O=C(O)C(F)(F)F.O=C(O)C(F)(F)F.O=c1ccc2c(n1Cc1ccncc1)CCN(Cc1ccoc1)CC2`, under “30.3 µM, […]”, the “Percent Effect” value came to 7.941%.

For `O=C(O)C(F)(F)F.O=C(O)C(F)(F)F.O=c1ccc2c(n1CCN1CCCC1)CCN(Cc1ccoc1)CC2`, where the note is “30 µM, 30.03 µM”, the “Percent Effect” value was 45%.

For `O=C(O)C(F)(F)F.O=C(O)C(F)(F)F.O=c1ccc2c(n1Cc1cccnc1)CCN(Cc1ccoc1)CC2`, for the setting “30.3 µM, […]”, the “Percent Effect” value is 52.28%.

Consider `CCN(CC)C(CNC(=O)c1ccnc(N(C)C)c1)c1ccsc1` (stereo not given), for which the “Percent Effect” value (30.3 µM, […]) came to 1.995%.

As to `Cc1ccc(NC2CCN(C(=O)CCc3c(C)noc3C)CC2)nn1`, the “Percent Effect” value (30 µM) was 23.52%.

Take `O=C(O)c1ccccc1-c1c(-c2ccccc2)ncn1C[C@H]1CCCN1`: the “Percent Effect” value (30.3 µM, […]) is 31.03%.

Take `Oc1ccc(-c2c(-c3ccccc3)ncn2C[C@H]2CCCN2)cc1`: under “30.3 µM, […]”, the “Percent Effect” value worked out at 51.83%.

On to `O=C(O)c1ccccc1-c1c(-c2ccccc2)ncn1CC1CCCO1` (stereo not given), for which, under “30.3 µM, […]”, the “Percent Effect” value was -1.472%.

`CCc1ccc(C(COC)NC(=O)c2ccc(C(N)=O)cc2)o1` (stereo not given): under “30.3 µM, […]”, the “Percent Effect” value was determined as 64.18%.

As to `CCc1ccc(C(COC)NC(=O)c2ccc(NC(C)=O)cc2)o1` (stereo not given), the “Percent Effect” value (30.3 µM, […]) was -4.032%.

For `CCc1ccc(C(COC)NC(=O)c2ccc(O)nc2)o1` (stereo not given), the “Percent Effect” value (30.3 µM, […]) is given as -7.414%.

On to `NC(=O)CS(=O)(=O)Cc1csc(-c2ccccc2)n1`, for which the “Percent Effect” value (30.3 µM, […]) is given as 15.77%.

On to `Cc1nnsc1C(=O)NCCNS(=O)(=O)c1cccs1`, for which the “Percent Effect” value (30.3 µM, […]) is listed as -23.26%.

As for `Cc1nc(C)n(C2CCCN(C(=O)c3sccc3C)C2)n1` (stereo not given), the “Percent Effect” value (30 µM) came out at 16.01%.

Regarding `Cc1cc(C)c(CNC(=O)NCC2Cc3ccccc3O2)c(=O)[nH]1` (stereo not given), the “Percent Effect” value (30.3 µM, […]) was determined as 1.622%.

As to `CC(=O)NCCNC(=O)NCC1Cc2ccccc2O1` (stereo not given), where the note is “30.3 µM, […]”, the “Percent Effect” value stood at 52.86%.

Take `CC(C)c1noc(CCNC(=O)NCC2Cc3ccccc3O2)n1` (stereo not given): the “Percent Effect” value (30.3 µM, […]) is recorded as -9.19%.

For `NS(=O)(=O)CCNC(=O)c1cc(Br)c2c(c1)OCCO2`, the “Percent Effect” value (30.3 µM, […]) is recorded as -2.46%.

With `CC(C)CC(=O)N1C[C@@H]2CCN(c3ncccn3)C[C@@H]2C1.O=C(O)C(F)(F)F`, the “Percent Effect” value (30 µM, 30.03 µM) is 12.14%.

As to `CC(C)(C)c1n[nH]cc1CNC1CCC(C(F)(F)F)CC1.Cl` (stereo not given), under “30.3 µM, […]”, the “Percent Effect” value is listed as -4.401%.

Regarding `COCCNC(=O)[C@@H]1CN(c2ncccn2)C[C@H]2OCC[C@H]21`, where the note is “30.3 µM, […]”, the “Percent Effect” value came out at 9.036%.

Consider `COCCNC(=O)[C@@H]1CN(c2cc(OC)ncn2)C[C@H]2OCC[C@H]21`, for which, under “30.3 µM, […]”, the “Percent Effect” value was 7.324%.

With `COCCNC(=O)[C@H]1CN(c2ncccn2)C[C@H]2OCC[C@@H]12`, the “Percent Effect” value (30.3 µM, […]) is 52.44%.

Take `CCC1CCC(N(Cc2cc(=O)n(C)c(=O)n2C)C2CC2)CC1` (stereo not given): the “Percent Effect” value (30.3 µM, […]) worked out at 27.04%.

With `CC1(C)CN(CC(F)(F)F)CCN1CC(N)=O`, the “Percent Effect” value (30.3 µM, […]) is recorded as 13.64%.

Consider `Cc1ccc(OCCn2cnc3oc(C)c(C(=O)O)c3c2=O)cc1`, for which the “Percent Effect” value (30.3 µM, […]) is on record as -9.017%.

On to `Cc1noc(C(C)N2CCN(CCn3ccccc3=O)CC2)n1` (stereo not given), for which the “Percent Effect” value (30.3 µM, […]) is recorded as 29.89%.

Regarding `CC(c1nc(C2CC2)no1)N1CCN(CCn2ccccc2=O)CC1` (stereo not given), the “Percent Effect” value (30.3 µM, […]) was 21.89%.

As to `CCCc1noc(C(C)N2CCN(CCn3ccccc3=O)CC2)n1` (stereo not given), where the note is “30.3 µM, […]”, the “Percent Effect” value is reported as 52.92%.

For `Cc1nc2ccc(S(=O)(=O)Nc3c(C)nn(CC(=O)O)c3C)cc2s1`, the “Percent Effect” value (30.3 µM, […]) is -9.195%.

For `CCOC[C@@H]1CC[C@H]2[C@H](CCN2S(=O)(=O)c2ccc(F)cc2)O1`, the “Percent Effect” value (30.3 µM, […]) amounted to 19.83%.

Take `CCCC(NC(=O)c1cc(C)n(C2CC2)c1C)c1nnn[nH]1` (stereo not given): where the note is “30 µM, 30.03 µM”, the “Percent Effect” value is 2.645%.

For `CCOc1ccc(Cl)cc1CNCCCn1ccnc1`, for the setting “30 µM, 30.03 µM”, the “Percent Effect” value is 1.663%.

In the case of `COc1ccc(Cl)cc1CNCCCn1ccnc1`, the “Percent Effect” value (30.3 µM, […]) stood at 3.119%.

For the compound `CCOc1c(CNCCCn2ccnc2)cc(Cl)cc1OC.Cl.Cl`, the “Percent Effect” value (30.3 µM, […]) is recorded as 35.73%.

Take `CCn1nnc(NCc2cc(Cl)cc(Cl)c2OC)n1`: the “Percent Effect” value (30.3 µM, […]) is recorded as -5.532%.

In the case of `CCOc1c(Cl)cc(Cl)cc1CNCCCn1ccnc1`, the “Percent Effect” value (30.3 µM, […]) was 67.73%.

`Cc1cc(F)ccc1CN1CCCC(O)(CN2CCCC2)C1` (stereo not given): the “Percent Effect” value (30.3 µM, […]) stood at 37.99%.

Regarding `Cc1cc(F)ccc1CN1CCC(O)(CN2CCCCC2)C1` (stereo not given), the “Percent Effect” value (30 µM, 30.03 µM) is on record as 37.89%.

On to `COc1ccc(CN2CCC(O)(CN3CCCCC3)C2)c(C)c1` (stereo not given), for which, for the setting “30.3 µM, […]”, the “Percent Effect” value was determined as 67.74%.

For `CCOc1ccc(C(=O)CCC(=O)N(C)Cc2nc(C)c[nH]2)cc1C`, under “30.3 µM, […]”, the “Percent Effect” value is given as -49.88%.
